Results taken from ChEMBL document CHEMBL3988442, “University of Dundee, Small-Polar-MMV Screening Library” (2021).
For some of these results: Measured potencies and affinities stand elsewhere.

What was measured:
[1] = target: T1, Methionyl-tRNA synthetase, putative (Leishmania donovani (strain BPK282A1)) (UniProt E9BF75); assay: Leishmania donovani Methionine tRNA synthetase (LdMetRS):v7. Dose response assay; assay type: functional; design: conc 80 nM, time 150 minutes
T1 sequence (whole entry): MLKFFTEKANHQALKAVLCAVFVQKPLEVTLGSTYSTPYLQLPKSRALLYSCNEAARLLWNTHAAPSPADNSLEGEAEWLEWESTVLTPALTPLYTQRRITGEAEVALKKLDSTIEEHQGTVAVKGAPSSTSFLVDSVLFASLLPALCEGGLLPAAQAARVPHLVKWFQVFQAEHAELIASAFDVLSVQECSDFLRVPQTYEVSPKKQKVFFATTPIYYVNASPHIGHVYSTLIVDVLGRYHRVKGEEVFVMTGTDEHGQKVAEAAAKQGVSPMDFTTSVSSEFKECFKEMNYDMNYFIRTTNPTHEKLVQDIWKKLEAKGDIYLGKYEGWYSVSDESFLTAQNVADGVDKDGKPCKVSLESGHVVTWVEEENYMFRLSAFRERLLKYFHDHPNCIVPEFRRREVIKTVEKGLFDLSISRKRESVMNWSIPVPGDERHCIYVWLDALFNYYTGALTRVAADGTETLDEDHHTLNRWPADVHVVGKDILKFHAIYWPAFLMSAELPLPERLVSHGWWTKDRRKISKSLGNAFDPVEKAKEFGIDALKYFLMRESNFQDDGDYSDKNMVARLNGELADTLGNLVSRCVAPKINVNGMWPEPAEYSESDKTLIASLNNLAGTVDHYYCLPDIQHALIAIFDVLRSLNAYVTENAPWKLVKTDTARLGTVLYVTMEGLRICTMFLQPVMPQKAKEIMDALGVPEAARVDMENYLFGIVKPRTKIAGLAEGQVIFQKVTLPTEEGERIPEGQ

[2] = target: Protein translocase subunit SecA (Escherichia coli (strain K12)) (UniProt P10408); assay: Assay to Identify E. coli SecA ATPase Inhibitors; assay type: functional; design: scale not given: direction of the effect not stated beside the values; conditions: 30 µM
Protein translocase subunit SecA (Escherichia coli (strain K12)), sequence (P10408 whole entry): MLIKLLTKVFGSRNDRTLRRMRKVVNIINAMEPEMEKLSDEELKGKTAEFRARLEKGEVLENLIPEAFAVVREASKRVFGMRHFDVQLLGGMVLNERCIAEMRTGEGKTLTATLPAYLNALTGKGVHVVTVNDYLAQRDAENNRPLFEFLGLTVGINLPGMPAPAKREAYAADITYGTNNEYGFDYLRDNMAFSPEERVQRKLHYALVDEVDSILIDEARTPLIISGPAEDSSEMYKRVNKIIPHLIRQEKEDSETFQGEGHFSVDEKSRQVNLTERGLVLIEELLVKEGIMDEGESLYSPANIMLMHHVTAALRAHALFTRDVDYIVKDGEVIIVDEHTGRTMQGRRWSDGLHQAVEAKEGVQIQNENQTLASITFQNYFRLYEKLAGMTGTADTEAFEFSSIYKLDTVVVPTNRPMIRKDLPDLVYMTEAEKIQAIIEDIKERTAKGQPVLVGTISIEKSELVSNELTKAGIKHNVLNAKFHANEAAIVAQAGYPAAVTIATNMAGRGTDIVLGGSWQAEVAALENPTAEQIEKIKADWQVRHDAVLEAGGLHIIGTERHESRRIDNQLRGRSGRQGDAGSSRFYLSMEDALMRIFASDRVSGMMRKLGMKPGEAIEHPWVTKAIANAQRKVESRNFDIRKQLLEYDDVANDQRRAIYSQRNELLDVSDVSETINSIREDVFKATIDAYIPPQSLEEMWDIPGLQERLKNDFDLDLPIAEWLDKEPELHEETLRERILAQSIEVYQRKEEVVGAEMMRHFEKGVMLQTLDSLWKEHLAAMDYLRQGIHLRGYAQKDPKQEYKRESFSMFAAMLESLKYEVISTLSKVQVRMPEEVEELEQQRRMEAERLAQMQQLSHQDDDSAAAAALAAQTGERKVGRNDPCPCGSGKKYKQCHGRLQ

[3] = target: T2, Ubiquitin-activating enzyme e1, putative (Leishmania donovani (strain BPK282A1)) (UniProt E9BSI1); assay: Leishmania donovani Ubiquitin Activating Enzyme (LdE1); assay type: functional; design: scale not given: direction of the effect not stated beside the values; conditions: 30 µM
T2 sequence (whole entry): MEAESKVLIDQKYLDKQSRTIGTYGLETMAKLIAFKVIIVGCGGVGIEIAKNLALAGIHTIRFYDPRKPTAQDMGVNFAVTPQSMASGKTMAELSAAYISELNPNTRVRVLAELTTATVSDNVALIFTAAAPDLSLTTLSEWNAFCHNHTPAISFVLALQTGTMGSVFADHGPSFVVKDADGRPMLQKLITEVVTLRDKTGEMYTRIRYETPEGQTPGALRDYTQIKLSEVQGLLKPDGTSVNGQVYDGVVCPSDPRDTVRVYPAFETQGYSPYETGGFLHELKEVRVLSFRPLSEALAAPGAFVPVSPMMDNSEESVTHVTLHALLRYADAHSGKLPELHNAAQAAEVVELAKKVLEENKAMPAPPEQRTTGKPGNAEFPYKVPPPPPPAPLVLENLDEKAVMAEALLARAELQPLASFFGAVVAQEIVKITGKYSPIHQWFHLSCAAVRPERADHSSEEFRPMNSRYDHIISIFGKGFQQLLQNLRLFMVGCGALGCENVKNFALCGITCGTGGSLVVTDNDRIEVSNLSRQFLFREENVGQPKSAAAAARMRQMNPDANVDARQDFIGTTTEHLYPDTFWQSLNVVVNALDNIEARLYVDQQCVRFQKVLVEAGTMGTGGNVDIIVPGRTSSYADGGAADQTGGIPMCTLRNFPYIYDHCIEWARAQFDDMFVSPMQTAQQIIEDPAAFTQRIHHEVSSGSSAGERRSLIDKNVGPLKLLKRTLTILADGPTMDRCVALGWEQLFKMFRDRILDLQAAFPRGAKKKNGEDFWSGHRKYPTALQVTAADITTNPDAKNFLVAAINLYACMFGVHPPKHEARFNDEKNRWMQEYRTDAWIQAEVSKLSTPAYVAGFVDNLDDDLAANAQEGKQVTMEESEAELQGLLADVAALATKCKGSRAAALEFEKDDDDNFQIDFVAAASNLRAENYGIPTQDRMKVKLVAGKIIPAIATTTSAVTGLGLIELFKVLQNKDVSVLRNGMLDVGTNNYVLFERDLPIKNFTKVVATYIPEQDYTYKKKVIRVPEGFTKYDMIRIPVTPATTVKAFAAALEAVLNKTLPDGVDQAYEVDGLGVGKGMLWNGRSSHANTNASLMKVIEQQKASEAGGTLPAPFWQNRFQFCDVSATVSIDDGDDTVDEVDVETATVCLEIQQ

[4] = target: Sialic acid-binding Ig-like lectin 9 (Homo sapiens) (UniProt Q9Y336); assay: Hs-Siglec9 ALPHAscreen SOP 20170721; design: scale not given: direction of the effect not stated beside the values; conditions: 10 µM
Sialic acid-binding Ig-like lectin 9 (Homo sapiens), sequence (Q9Y336 whole entry): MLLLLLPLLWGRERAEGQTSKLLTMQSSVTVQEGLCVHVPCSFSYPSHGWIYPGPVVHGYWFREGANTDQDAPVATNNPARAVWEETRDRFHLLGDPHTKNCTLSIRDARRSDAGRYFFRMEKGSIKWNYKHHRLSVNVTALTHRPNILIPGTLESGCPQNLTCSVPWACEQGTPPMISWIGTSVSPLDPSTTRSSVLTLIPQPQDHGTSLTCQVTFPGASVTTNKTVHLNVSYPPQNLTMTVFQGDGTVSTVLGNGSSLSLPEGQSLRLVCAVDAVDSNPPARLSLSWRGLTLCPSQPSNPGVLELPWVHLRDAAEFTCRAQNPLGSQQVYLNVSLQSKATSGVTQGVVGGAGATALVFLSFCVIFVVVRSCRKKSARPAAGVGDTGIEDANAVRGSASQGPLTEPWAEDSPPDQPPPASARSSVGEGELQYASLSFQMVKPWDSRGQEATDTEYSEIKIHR

Trypanosoma cruzi = assay: Trypanosoma cruzi phosphomannomutase and mannose-1-phosphate guanylyltransferase assay; assay type: functional; design: scale not given: direction of the effect not stated beside the values; conditions: 10 µM
[5] = target: T3, Arginase-2, mitochondrial (Homo sapiens) (UniProt P78540); assay: in vitro enzyme assay to detect the production of urea directly proportional to the activity of Arginase II; assay type: functional; design: scale not given: in the data most compounds retested in dose-response had high values; conditions: 33.3 µM
T3 sequence (whole entry): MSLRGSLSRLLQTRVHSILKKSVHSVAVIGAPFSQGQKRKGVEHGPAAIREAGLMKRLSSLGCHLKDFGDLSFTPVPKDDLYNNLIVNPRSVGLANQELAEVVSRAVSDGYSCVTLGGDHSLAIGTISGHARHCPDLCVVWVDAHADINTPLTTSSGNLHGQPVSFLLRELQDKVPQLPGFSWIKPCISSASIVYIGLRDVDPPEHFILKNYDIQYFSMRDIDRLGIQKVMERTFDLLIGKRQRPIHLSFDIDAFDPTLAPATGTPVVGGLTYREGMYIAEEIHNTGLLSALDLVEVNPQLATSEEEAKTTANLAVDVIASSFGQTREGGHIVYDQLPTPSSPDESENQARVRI

[6] = target: T4, Proteasome subunit beta (Trypanosoma cruzi) (UniProt O96673); assay: Trypanosoma cruzi proteasome chymotrypsin-like activity (TcProtChymo) assay.; assay type: functional; design: scale not given: in the data most compounds retested in dose-response had high values; conditions: 9.37 µM
T4 sequence (whole entry): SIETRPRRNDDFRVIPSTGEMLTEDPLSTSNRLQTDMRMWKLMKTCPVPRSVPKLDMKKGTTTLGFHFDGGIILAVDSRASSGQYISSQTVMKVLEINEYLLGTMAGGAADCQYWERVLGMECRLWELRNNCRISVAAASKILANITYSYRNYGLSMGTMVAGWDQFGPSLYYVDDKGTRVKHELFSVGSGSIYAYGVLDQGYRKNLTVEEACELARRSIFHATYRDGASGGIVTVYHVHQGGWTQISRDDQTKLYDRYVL

Homo sapiens = organism: Homo sapiens; assay: To identify inhibition of the IFN signalling (Jak-Stat) pathway via expression of an eGFP reporter gene under the control of an IFN-stimulated response element (ISRE) containing MxA promoter.; assay type: functional; design: scale not given: direction of the effect not stated beside the values; conditions: 30 µM
[7] = target: T5, Tyrosyl-tRNA synthetase, putative (Trypanosoma cruzi (strain CL Brener)) (UniProt Q4DSP6); assay: Trypanosoma cruzi tyrosyl tRNA synthetase (TcYRS) _High Tyrosine SOP; assay type: functional; design: scale not given: in the data most compounds retested in dose-response had high values; conditions: 30 µM
T5 sequence (whole entry): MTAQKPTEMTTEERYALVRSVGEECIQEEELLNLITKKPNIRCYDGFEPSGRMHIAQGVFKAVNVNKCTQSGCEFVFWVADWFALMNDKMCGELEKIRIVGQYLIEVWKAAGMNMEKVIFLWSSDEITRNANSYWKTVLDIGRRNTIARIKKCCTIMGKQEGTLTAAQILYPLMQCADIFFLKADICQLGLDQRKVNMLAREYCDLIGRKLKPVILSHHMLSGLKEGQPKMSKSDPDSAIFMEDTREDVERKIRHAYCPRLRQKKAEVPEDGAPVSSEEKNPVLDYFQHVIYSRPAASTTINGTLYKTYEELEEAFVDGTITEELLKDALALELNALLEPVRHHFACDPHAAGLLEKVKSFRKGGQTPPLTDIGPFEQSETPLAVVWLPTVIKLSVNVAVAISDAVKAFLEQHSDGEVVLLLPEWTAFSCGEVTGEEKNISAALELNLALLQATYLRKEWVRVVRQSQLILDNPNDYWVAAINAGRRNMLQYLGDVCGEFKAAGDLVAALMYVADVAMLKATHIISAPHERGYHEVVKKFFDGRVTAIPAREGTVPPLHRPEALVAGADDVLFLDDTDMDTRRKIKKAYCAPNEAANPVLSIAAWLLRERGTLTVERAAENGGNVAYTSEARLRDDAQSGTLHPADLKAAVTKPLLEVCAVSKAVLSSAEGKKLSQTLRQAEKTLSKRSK

[8] = target: T5, Tyrosyl-tRNA synthetase, putative (Trypanosoma cruzi (strain CL Brener)); assay: Trypanosoma cruzi tyrosyl tRNA synthetase (TcYRS) SOP; assay type: functional; design: scale not given: direction of the effect not stated beside the values; conditions: 30 µM
[9] = target: Chromo domain-containing protein 1 (Saccharomyces cerevisiae (strain ATCC 204508 / S288c) (Baker's yeast)) (UniProt P32657); assay: ScCHD-1 Enzyme Inhibition Assay; assay type: functional; design: scale not given: in the data most compounds retested in dose-response had high values; conditions: 30 µM
Chromo domain-containing protein 1 (Saccharomyces cerevisiae (strain ATCC 204508 / S288c) (Baker's yeast)), sequence (P32657 whole entry, the tested form may be a part): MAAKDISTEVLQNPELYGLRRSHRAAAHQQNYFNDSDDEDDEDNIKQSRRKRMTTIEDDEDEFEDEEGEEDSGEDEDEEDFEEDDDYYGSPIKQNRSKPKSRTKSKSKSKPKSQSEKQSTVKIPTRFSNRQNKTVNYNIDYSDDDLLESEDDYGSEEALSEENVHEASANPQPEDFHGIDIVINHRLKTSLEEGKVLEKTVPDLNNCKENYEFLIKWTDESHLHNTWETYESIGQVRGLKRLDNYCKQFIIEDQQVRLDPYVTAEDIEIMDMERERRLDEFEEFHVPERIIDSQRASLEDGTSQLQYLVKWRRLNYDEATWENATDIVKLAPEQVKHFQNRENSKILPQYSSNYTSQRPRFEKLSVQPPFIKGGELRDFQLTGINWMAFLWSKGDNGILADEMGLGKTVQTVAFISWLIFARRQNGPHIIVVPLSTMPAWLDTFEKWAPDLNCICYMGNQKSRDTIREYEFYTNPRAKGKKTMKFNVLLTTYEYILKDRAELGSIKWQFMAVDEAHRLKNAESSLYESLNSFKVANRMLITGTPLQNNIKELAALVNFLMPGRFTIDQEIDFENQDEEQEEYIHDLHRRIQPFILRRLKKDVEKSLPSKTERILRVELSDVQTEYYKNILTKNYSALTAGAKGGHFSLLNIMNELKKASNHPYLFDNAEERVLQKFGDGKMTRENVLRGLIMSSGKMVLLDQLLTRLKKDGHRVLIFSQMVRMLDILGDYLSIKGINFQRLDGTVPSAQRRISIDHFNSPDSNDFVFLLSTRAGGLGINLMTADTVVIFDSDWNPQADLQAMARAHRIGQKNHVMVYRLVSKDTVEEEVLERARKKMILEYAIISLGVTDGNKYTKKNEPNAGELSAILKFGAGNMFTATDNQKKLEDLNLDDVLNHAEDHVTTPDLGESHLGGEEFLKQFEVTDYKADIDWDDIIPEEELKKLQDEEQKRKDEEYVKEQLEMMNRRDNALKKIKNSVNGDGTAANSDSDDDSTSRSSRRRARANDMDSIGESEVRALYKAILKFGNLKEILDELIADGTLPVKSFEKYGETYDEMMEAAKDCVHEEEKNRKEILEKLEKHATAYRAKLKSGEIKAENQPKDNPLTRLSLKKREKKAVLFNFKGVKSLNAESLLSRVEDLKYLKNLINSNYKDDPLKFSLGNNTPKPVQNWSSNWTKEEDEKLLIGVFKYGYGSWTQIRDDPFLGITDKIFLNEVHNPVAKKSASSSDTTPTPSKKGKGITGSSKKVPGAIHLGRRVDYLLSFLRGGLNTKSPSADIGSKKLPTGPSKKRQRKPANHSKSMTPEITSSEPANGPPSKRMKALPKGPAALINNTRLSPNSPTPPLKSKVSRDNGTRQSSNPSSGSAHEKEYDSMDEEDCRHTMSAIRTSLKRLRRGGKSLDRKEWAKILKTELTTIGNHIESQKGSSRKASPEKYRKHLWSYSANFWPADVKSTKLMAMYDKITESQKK

NC[C@H]1CC[C@H](C(NC(=O)c2cccc(F)c2)c2ccccn2)CC1 (stereo partly specified)
PXC50 ([1]; MAX_EFFECT 33.33333333): < 4
PXC50 ([1]; MAX_EFFECT 43.95393474): < 4
PXC50 ([1]; MAX_EFFECT 49.10394265): < 4
PXC50 ([1]; MAX_EFFECT 49.8349835): < 4
PXC50 ([1]; MAX_EFFECT 55.07246377): < 4
Percent Effect [2]: 0.535%
Percent Effect [3]: 12%
Percent Effect [4]: -8.09%
Percent Effect (Trypanosoma cruzi): 6.51%
Percent Effect [5]: -0.443%
Percent Effect [6]: 9.36%
Percent Effect (Homo sapiens): 8.62%
Percent Effect [7]: 31.8%
Percent Effect [8]: 45%
Percent Effect [9]: -26.3%

c1ccc(C2CCCN(c3cncc(-n4cccn4)n3)CC2)cc1 (stereo unspecified)
PXC50 ([1]; BOTTOM 2.059841181, HILLSLOPE 1.067052754, MAX_EFFECT 60.46065259, TOP 100.0): 4.15
PXC50 ([1]; BOTTOM 3.016481369, HILLSLOPE 1.023719455, MAX_EFFECT 53.04659498, TOP 100.0): 4.01
PXC50 ([1]; BOTTOM -1.1240017, HILLSLOPE 1.127395441, MAX_EFFECT 50.23923445, TOP 100.0): 4.01
PXC50 ([1]; MAX_EFFECT 41.25412541): < 4
PXC50 ([1]; MAX_EFFECT 41.30434783): < 4

Cn1cccc1C1CCCCCN1C(=O)c1ccc(NC2CC2)nc1 (stereo unspecified)
PXC50 ([1]; BOTTOM 0.111908338, HILLSLOPE 1.39754326, MAX_EFFECT 51.12651646, TOP 100.0): 4.03
PXC50 ([1]; BOTTOM 4.752718183, HILLSLOPE 1.435645002, MAX_EFFECT 69.44444444, TOP 100.0): 4.25
PXC50 ([1]; BOTTOM 4.940186034, HILLSLOPE 1.180279811, MAX_EFFECT 63.75838926, TOP 100.0): 4.18
PXC50 ([1]; MAX_EFFECT 37.16108453): < 4
PXC50 ([1]; MAX_EFFECT 39.73128599): < 4

COC1CCCC(Nc2nc(Nc3ccc(F)c(F)c3)nc3c2cnn3C)C1 (stereo unspecified)
PXC50 ([1]; BOTTOM 3.912528548, HILLSLOPE 1.076870083, MAX_EFFECT 68.97196262, TOP 71.78159337): 5.18
PXC50 ([1]; BOTTOM 5.265177704, HILLSLOPE 1.728535848, MAX_EFFECT 54.8245614, TOP 53.52484427): 5.16
PXC50 ([1]; BOTTOM 8.334941311, HILLSLOPE 1.334767366, MAX_EFFECT 54.01869159, TOP 53.22848094): 5.23
PXC50 ([1]; BOTTOM -8.876719942, HILLSLOPE 0.681128814, MAX_EFFECT 53.21888412, TOP 100.0): 4.53
PXC50 ([1]; MAX_EFFECT 40.38004751): < 4
PXC50 ([1]; MAX_EFFECT 46.81933842): < 4
